# Measured values as given in the supplement of paper PMC10849652.
# The full data set covers some 8,800 targets. This sample favours those with a hit. About 0.5% of all pairs of compound and target were hits. Values without a mark were called inactive.
# Tests used:
# Assay in all cases: log2 fold change, soluble protein after heating vs DMSO (PISA); higher = thermal stabilisation; K562 lysate, 10 uM; active = over 0.2 and 3.5 SD of the protein, either way, in both replicates (recomputed)
# ibrutinib = compound: C=CC(=O)N1CCC[C@@H](n2nc(-c3ccc(Oc4ccccc4)cc3)c3c(N)ncnc32)C1 [ibrutinib]
# Outline: (§1)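 Log-two fold change in thermal stability relative to solvent controls is reported from duplicates. For each sample, crude K562 extract from dounce-homogenised pellets in PBS pH 7.4 with 1 mM MgCl2, at 1 mg/mL protein, was treated with 10 μM compound for 30 min. Aliquots heated for 3 min across 48°C-58°C were pooled, brought to 0.5% NP-40 at 4°C and cleared at 21,000xg for 90 min. The supernatant was quantified by TMTpro 16plex LC-MS/MS with channel sums equalised.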
# [1] = compound: CC(=O)c1cnc2ccc(-c3cc(Cl)c(O)c(Cl)c3)nc2c1N[C@H]1CC[C@H](CN(C)C)CC1
# Outline: as §1
# ralimetinib = compound: CC(C)(C)Cn1c(N)nc2ccc(-c3[nH]c(C(C)(C)C)nc3-c3ccc(F)cc3)nc21 [ralimetinib]
# Outline: as §1
# [2] = compound: CC(C)(O)CC(=O)NCCn1ccc2ncnc(Nc3ccc(Oc4cccc(C(F)(F)F)c4)c(Cl)c3)c21
# Outline: as §1
# [3] = compound: CC(C)C1=C2N=C(C=C(N2N=C1)NCC3=CC=CC=C3)NCCCCCCN
# Outline: as §1
# [4] = compound: CC1=C(C(CC(=O)N1)C2=CC=C(C=C2)C(F)(F)F)C(=O)NC3=C(C=C4C(=C3)C=NN4)F
# Outline: as §1
# [5] = compound: CC1=C(C2=C(C=C1)C(=O)C3=CC=CC=C3N2CCCN)C
# Outline: as §1
# [6] = compound: CC1=C(C=C(C=C1)NC(=O)C2=CC(=CC=C2)C(C)(C)C#N)NC3=CC4=C(C=C3)N=CN(C4=O)C
# Outline: as §1
# [7] = compound: CC1=C(C=C(C=C1)NC(=O)C2=CC(=CC=C2)N(C)C)NC(=O)C3=CC=C(C=C3)O
# Outline: as §1
# [8] = compound: CC1=CC=C(C=C1)SC2=C3C=C(SC3=CN=C2)C(=O)N
# Outline: as §1
# Chain of UniProt Q13442 (Q13442 whole entry, looked up): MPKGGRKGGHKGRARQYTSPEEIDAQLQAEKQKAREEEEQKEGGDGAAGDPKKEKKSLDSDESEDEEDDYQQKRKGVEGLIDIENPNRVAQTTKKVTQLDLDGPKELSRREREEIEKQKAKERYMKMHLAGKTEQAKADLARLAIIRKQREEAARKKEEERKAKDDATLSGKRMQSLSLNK
# Chain of UniProt O15530 (O15530 whole entry, looked up): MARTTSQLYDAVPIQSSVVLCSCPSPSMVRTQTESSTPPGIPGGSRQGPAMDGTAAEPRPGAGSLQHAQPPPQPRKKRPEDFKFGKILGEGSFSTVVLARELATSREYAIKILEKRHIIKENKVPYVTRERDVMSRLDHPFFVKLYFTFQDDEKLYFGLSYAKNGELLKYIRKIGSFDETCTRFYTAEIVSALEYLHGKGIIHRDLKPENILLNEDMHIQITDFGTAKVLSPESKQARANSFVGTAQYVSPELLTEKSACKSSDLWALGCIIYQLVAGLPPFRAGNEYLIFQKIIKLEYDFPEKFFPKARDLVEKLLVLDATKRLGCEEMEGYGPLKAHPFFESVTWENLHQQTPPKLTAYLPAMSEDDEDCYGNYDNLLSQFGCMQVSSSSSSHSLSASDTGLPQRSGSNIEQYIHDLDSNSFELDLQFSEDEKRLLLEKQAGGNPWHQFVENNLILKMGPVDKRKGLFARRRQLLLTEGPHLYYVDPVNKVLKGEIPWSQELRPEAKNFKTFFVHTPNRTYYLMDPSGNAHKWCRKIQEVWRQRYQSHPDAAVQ
# Chain of UniProt Q969Q6 (Q969Q6 whole entry, looked up): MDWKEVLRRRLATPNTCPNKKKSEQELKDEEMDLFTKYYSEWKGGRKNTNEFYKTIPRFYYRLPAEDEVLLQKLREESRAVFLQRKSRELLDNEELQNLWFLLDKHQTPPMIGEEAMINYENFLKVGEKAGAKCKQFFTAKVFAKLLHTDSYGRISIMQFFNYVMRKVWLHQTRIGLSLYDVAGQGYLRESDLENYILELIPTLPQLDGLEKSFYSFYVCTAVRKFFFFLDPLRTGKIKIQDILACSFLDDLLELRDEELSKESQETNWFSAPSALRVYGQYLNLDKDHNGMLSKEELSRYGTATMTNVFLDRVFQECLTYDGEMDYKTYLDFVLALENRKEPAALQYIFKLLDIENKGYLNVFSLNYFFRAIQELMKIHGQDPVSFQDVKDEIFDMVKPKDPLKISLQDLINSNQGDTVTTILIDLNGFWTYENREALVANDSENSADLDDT
# Chain of UniProt O00408 (O00408 whole entry, looked up): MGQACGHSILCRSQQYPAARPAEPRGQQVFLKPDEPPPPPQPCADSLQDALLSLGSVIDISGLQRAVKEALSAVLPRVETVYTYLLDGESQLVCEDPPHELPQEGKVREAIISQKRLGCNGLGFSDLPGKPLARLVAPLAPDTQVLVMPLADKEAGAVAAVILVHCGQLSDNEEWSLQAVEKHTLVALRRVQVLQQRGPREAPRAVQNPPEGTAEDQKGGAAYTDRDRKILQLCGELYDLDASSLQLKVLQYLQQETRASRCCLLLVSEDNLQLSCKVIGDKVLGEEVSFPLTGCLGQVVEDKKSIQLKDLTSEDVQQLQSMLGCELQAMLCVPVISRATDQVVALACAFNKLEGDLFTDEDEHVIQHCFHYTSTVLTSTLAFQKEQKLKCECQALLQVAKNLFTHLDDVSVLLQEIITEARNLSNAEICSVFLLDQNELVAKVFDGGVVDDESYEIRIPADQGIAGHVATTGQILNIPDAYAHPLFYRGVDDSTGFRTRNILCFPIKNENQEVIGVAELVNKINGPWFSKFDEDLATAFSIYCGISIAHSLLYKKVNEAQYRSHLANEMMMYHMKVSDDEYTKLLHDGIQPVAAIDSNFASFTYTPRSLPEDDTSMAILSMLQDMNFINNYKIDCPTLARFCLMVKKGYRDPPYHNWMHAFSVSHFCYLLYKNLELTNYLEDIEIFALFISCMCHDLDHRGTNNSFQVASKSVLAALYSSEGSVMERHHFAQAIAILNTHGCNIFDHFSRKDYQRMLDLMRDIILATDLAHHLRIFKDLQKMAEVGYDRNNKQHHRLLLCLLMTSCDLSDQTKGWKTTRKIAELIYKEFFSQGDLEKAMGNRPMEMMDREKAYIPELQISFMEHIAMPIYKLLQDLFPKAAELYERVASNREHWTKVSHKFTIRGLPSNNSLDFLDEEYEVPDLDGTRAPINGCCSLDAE
# Chain of UniProt P46020 (P46020 whole entry, looked up): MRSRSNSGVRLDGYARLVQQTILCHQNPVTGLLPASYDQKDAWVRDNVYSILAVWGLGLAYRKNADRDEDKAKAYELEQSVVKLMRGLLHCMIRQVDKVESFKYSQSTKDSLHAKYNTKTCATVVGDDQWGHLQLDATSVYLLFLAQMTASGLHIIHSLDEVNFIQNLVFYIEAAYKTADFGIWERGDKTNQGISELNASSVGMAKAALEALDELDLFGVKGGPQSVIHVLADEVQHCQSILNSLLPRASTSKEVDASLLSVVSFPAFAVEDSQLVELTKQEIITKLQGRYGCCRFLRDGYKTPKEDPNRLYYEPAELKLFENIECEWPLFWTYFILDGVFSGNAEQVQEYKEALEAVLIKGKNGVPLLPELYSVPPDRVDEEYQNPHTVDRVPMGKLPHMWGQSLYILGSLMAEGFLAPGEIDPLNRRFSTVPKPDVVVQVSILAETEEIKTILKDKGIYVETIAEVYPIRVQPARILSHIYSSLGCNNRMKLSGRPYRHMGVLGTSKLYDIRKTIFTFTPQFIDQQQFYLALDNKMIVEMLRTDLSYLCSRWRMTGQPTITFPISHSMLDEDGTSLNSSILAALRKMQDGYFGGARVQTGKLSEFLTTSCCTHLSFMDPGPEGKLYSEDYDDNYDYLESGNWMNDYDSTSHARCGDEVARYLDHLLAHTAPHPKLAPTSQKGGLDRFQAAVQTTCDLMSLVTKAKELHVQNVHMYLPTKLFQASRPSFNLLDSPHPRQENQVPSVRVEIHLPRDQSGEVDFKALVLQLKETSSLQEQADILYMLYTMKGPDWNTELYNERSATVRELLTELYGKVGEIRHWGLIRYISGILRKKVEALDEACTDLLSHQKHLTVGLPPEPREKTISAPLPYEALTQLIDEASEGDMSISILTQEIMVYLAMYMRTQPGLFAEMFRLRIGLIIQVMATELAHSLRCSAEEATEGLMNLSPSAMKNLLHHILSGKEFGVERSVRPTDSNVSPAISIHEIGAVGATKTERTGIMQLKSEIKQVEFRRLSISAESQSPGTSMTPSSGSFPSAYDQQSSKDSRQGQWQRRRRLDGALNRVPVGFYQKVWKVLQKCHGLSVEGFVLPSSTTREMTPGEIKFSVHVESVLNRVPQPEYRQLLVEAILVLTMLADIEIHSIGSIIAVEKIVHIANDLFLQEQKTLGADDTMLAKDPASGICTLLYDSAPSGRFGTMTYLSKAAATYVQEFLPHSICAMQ
# Chain of UniProt Q9NY27 (Q9NY27 whole entry, looked up): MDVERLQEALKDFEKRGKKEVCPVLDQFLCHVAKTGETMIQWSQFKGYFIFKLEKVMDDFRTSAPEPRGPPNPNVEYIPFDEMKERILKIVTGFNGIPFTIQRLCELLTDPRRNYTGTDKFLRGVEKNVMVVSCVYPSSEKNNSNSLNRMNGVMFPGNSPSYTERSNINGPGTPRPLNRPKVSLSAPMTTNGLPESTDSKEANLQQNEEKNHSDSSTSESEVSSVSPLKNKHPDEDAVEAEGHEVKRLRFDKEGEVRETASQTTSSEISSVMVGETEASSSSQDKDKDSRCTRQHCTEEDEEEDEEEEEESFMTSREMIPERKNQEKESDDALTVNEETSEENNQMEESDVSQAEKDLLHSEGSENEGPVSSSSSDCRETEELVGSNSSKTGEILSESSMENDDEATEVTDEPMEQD
# Chain of UniProt Q9UMR5 (Q9UMR5 whole entry, looked up): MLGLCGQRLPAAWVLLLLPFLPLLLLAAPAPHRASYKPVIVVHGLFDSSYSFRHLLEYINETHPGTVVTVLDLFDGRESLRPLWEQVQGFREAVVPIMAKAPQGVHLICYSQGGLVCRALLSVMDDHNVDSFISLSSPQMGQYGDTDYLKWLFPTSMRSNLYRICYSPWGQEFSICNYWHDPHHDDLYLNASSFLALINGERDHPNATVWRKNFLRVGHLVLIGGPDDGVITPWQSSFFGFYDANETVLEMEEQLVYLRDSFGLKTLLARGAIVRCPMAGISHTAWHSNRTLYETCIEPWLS
# Chain of UniProt Q96I23 (Q96I23 whole entry, looked up): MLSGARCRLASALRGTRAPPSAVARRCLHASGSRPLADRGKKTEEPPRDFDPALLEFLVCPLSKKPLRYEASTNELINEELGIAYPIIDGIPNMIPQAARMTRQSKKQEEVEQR
Target,log2 fold change (ibrutinib),log2 fold change [1],log2 fold change (ralimetinib),log2 fold change [2],log2 fold change [3],log2 fold change [4],log2 fold change [5],log2 fold change [6],log2 fold change [7],log2 fold change [8]
PPFIA2 (UniProt O75334),-0.013,0.01,0.085,0.015,0.006,0.041,0.02,0.047,0.033,-0.022
PRKD2 isoform 3 (UniProt Q9BZL6),0.026,-0.065,0.019,-0.122,0.045,0.04,-0.111,-0.034,0.046,0.007
PDPK1 (UniProt O15530),0.026,0.236,0.067,-0.075,0.021,0.163,-0.034,-0.056,-0.006,-0.021
PCYT1B (UniProt Q9Y5K3),-0.051,-0.007,0.003,0.013,-0.042,-0.039,-0.03,0.016,-0.002,0.026
PRKAB2 (UniProt O43741),-0.041,-0.018,0.093,-0.129,-0.025,0.086,-0.066,-0.082,0.035,-0.008
PRADC1 (UniProt Q9BSG0),0.026,-0.395,-0.023,0.041,-0.125,0.026,-0.009,0.072,0.008,-0.023
PFKP (UniProt Q01813),-0.001,0.009,0.004,-0.029,0.001,-0.015,0.007,0.003,0.002,0.062
PDCD4 (UniProt Q53EL6),-0.002,-0.002,0.025,-0.032,0.007,0.025,-0.003,0.032,0.007,0.011
POLB (UniProt P06746),-0.011,-0.003,0.068,-0.042,0.083,0.017,-0.006,-0.027,-0.034,-0.003
PDAP1 (UniProt Q13442),-0.042,-0.012,-0.002,-0.065,0.011,-0.046,0.043,-0.015,-0.02,-0.008
POLR3E (UniProt Q9NVU0),0.02,0.018,0.043,-0.006,0.029,0.025,-0.021,-0.004,0.003,0.007
PLIN2 (UniProt Q99541),0.015,0.031,-0.014,-0.022,-0.001,0.069,-0.007,0.016,0.025,0
PI4KA (UniProt P42356),0.012,0.119,0.011,-0.073,-0.045,0,-0.039,0.032,0.04,-0.002
PIP4P2 (UniProt Q8N4L2),0.034,0.138,-0.025,-0.023,-0.08,-0.015,-0.061,0.013,0.008,-0.096
PRKAR2A (UniProt P13861),0.044,-0.064,0.033,-0.032,0.018,0.015,0.005,0,0.011,0.036
PMS2 (UniProt P54278),0.027,0.032,0.046,-0.047,0.069,-0.038,-0.049,-0.019,-0.004,0.002
PYURF (UniProt Q96I23),0.189,-0.026,-0.005,0.079,0.016,0.058,-0.05,0.084,0.012,-0.026
PPP2R3C (UniProt Q969Q6),0.108,0.089,0.109,0.036,-0.088,0.021,-0.02,–,0.048,0.196
PHKA1 (UniProt P46020),-0.045,0.012,0.03,-0.031,-0.053,0.004,-0.019,-0.005,0.032,0.003
PRKCD (UniProt Q05655),0.021,0.162,0.01,-0.005,0.006,0.027,-0.012,-0.004,0.038,0.04
PPT2 isoform 3 (UniProt Q9UMR5),0.03,0.068,-0.001,-0.022,-0.019,-0.026,0.002,-0.038,-0.015,-0.013
PKN1 isoform 2 (UniProt Q16512),0.011,-0.107,-0.001,0.008,0.006,0.091,0.021,0.048,0.035,0.05
PTPN1 (UniProt P18031),-0.003,-0.024,0.018,0.024,0.006,-0.005,-0.002,0.006,0.049,0.016
PRKCSH (UniProt P14314),-0.008,0.01,0.007,0.019,-0.026,-0.004,0.047,-0.057,0.001,0
PPIL2 (UniProt Q13356),-0.002,-0.003,0.02,0.025,0.046,0.011,-0.017,0.033,0.003,0.005
PPP3CA isoform 2 (UniProt Q08209),0.017,0.012,-0.01,-0.052,-0.014,0,-0.03,0.03,0.028,-0.012
PRKCA (UniProt P17252),0.015,0.366 (active),-0.012,0.069,0.032,-0.015,-0.094,-0.002,0.033,-0.045
PPP4R2 (UniProt Q9NY27),-0.012,-0.007,-0.015,-0.058,0.003,0,0,-0.007,0.003,-0.019
PDE2A (UniProt O00408),-0.008,-0.148,-0.202,-0.107,-0.045,-0.018,0.025,-0.038,0.01,-0.11
